A short description of assay [1]: inhibitors of TNFa-induced NFkB p65 translocation, primary screen, imaging, HUVEC, MLSMR starter and 10KST1 sets (AID 438;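 active = inhibition above 20% together with a positive visual image hit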;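 also: compound added about 3h40 before a 20 min TNFalpha stimulation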;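 as to inhibition: signal is the nuclear over cytoplasmic p65 intensity ratio per well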). The conditions noted are these: HUVEC TNFa-induced p65 nuclear translocation; cell count: measured here: nuclei count (cytotoxicity indicator), at 2.08 µM unless noted; inhibition: at 2 µM, stronger effect = higher value unless noted.
A short description of assay [2]: inhibitors of mutant huntingtin aggregation, primary screen, imaging, exon1htt(103Q)mCFP cells, high-content imaging (AID 483;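 active = visual image review flags a hit and inhibition of aggregation exceeds 20%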;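 also: compound exposure lasted 3 days before fixation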;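 as to nuclei count: percent of the per-plate median nuclei count of sample wells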). The conditions noted are these: exon1htt(103Q)mCFP cell line, aggregate imaging, at 2 µM; inhibition of aggregation: stronger effect = higher value; nuclei count: measured here: cell count, toxicity.
Assay [3] is described as follows: inhibitors of E-selectin induction by TNFa, primary screen, imaging, HUVEC, immunofluorescence, MLSMR starter and 10KST1 sets (AID 487;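 active = visually confirmed hit in the image check and inhibition above 20%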;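 as to inhibition: signal is fraction of cell area covered by stained E-selectin grains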;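 as to nuclei count: 100% = median nuclei count of all wells on the same plate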). The following applies: HUVEC TNFalpha-induced E-selectin immunofluorescence imaging, at 2 µM; inhibition: stronger effect = higher value; nuclei count: measured here: cell number, toxicity.
Assay [4] concerns the target Voltage-gated potassium channel subunit beta-2 (Rattus norvegicus) (UniProt P62483). Briefly: KvBeta enzyme negative modulators, primary screen, biochemical, NADPH fluorescence (AID 622;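 active = fluorescence slope higher than the sample average by over 3 SD, cut at about -0.22 in these data, passing the limit was not always enough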;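 also: slope of raw intensity against log time taken from 70 to 1610 s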). The conditions noted are these: recombinant KvBeta, 4-cyanobenzaldehyde reduction, at 10 µM, stronger effect = higher value.
For assay [5] the target is unchanged. Briefly: KvBeta positive modulators, primary screen, biochemical, NADPH fluorescence (AID 623).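 Also: fluorescence intensity change per second fitted from 20 to 320 s.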 The following applies: Recombinant KvBeta, NADPH fluorescence decrease slope, 10 min; at 10 µM; stronger effect = lower value.
Assay [6] addresses Alpha-2C adrenergic receptor (Homo sapiens) (UniProt P18825). Put plainly: modulators of alpha2C/GIRK thallium flux, primary screen, cell-based, HEK293 alpha2C/GIRK1/2 (AID 624;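 active = fluorescence slope after compound addition differing from the mean of all screened samples at 99.7% confidence, in either direction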;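 also: slope of fluorescence ratio to pre-addition baseline per second over 15 to 24 s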). The following applies: thallium flux BTC fluorescence, at 10 µM, actives lie on both sides.
Assay [7] is described as follows: inhibitors of Sendai virus-induced IRF3 signaling, primary screen, TLR/RLR signaling modifier project, cell-based, Sendai virus stimulus, luciferase, 10K MLSCN set (AID 602276;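 active = inhibition at or above 50% at 10 µM; inactive = inhibition below 50%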;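 also: firefly luciferase from ISG56 promoter only with Renilla not read in this screen; 0% = Sendai virus plus DMSO and 100% = medium plus DMSO without virus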). The following applies: HEK293 RL24 IRF3 luciferase reporter, at 10 µM, stronger effect = higher value.
The nature of assay [8]: inhibitors of poly I:C-induced TLR3 signaling, primary screen, cell-based, poly I:C stimulus, luciferase, 10K MLSCN set (AID 602277;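 active = inhibition of the reporter signal at or above 50%; inactive = inhibition below 50%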). The following applies: HEK293-TLR3 RL24 IRF3 luciferase reporter, at 10 µM, stronger effect = higher value. (In a reporter assay the amount or activity of a reporter protein is the signal.)

14 compounds from PubChem BioAssay can be followed below.

Activity calls are given as the source filed them.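 The calls were made as follows, unless noted: active = NADPH fluorescence slope more negative than the mean of all samples by about 3 SD, 99.7% confidence; inactive = the rest.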

For orientation: inhibition means the change of the read-out against control, counted positive when it falls.

Voltage-gated potassium channel subunit beta-2 (Rattus norvegicus), sequence (P62483 whole entry, looked up): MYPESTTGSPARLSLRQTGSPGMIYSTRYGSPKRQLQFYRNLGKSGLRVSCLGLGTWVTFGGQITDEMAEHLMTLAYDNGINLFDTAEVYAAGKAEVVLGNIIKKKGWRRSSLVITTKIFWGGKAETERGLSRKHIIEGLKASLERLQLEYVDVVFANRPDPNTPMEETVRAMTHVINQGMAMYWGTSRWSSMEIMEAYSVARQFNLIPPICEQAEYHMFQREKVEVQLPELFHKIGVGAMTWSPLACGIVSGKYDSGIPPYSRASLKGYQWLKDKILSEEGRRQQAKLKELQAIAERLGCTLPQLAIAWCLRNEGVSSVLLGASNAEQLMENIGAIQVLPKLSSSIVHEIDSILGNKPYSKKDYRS
Alpha-2C adrenergic receptor (Homo sapiens), sequence (P18825 whole entry, looked up): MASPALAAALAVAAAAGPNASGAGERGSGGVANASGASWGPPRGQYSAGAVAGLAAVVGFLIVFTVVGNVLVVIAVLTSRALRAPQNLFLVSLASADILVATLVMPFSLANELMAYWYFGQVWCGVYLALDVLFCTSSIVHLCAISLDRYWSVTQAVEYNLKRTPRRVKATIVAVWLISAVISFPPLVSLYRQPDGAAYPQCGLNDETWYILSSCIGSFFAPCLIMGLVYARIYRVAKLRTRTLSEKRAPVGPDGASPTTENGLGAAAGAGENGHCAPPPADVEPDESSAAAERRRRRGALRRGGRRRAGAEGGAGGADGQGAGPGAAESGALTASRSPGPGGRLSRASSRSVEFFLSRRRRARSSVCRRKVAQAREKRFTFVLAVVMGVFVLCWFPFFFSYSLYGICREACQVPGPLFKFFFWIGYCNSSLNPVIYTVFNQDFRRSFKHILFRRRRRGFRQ

Turning to `CCn1nc(-c2ccccc2)nc2c(=O)n(C)c(=O)nc1-2`, the cell count in assay [1] was 367. Also, the inhibition is -31.1% (inactive) in assay [1], -133% (inactive) in assay [3], -39.4% (inactive) in assay [7] and 94.3% (active) in assay [8]. In addition, in assay [2], the inhibition of aggregation was -8.2% (inactive). Further, the nuclei count was 86% in assay [2] and 109% in assay [3]. Moreover, the fluorescence slope in assay [4] is -0.457 (inactive). In assay [5], the NADPH fluorescence slope is 1.4e-06 (inactive). Also, in assay [6], the slope was -0.00207 (active).

For `Cc1cnn(C2CCN(C)CC2)c1N`, in assay [1], the cell count was determined as 791. Further, the inhibition is -7.4% (inactive) in assay [1], 0.5% (inactive) in assay [3], -8.1% (inactive) in assay [7] and 14.8% (inactive) in assay [8]. The inhibition of aggregation in assay [2] is -22.3% (inactive). For the same compound, the results for the nuclei count in assay [2] and in assay [3] were 75.4% and 110%, respectively. Besides, the fluorescence slope in assay [4] was -0.495 (inactive). Further, the NADPH fluorescence slope in assay [5] is 1.3e-05 (inactive). For the same compound, the slope in assay [6] was 0.00651 (inactive).

The compound `CCN1c2nc3ccccn3c(=O)c2CC2(C(=O)N(C)C(=O)N(C)C2=O)C1C` (centres undefined) came in with a cell count in assay [1] of 359. For the same compound, the inhibition was 4.3% (inactive) in assay [1], -34% (inactive) in assay [3], 19% (inactive) in assay [7] and 19.6% (inactive) in assay [8]. Also, the inhibition of aggregation in assay [2] was -17.6% (inactive). In addition, the results for the nuclei count in assay [2] and in assay [3] were 104% and 114%, respectively. For the same compound, the fluorescence slope in assay [4] was -0.482 (inactive). Besides, the NADPH fluorescence slope in assay [5] was 1.6e-06 (inactive). Besides, the slope in assay [6] was 0.00491 (inactive).

For the compound `O=P(OCC(F)(F)C(F)F)(N1CCCCC1)N1CCCCC1`, the cell count in assay [1] came to 336. For the same compound, the inhibition was -10.1% (inactive) in assay [1], -152% (inactive) in assay [3], 7.79% (inactive) in assay [7] and 9.95% (inactive) in assay [8]. Also, the inhibition of aggregation in assay [2] is -9.4% (inactive). The nuclei count amounted to 121% in assay [2] and 134% in assay [3]. Moreover, in assay [4], the fluorescence slope is -0.5 (inactive). Also, the NADPH fluorescence slope in assay [5] is 2.3e-05 (inactive). For the same compound, the slope in assay [6] is 0.00426 (inactive).

With `COc1ccc(CC[n+]2cc(/N=C(\C)[O-])on2)cc1OC`, in assay [1], the cell count worked out at 648. Further, the inhibition in assay [1] was -23.5% (inactive); in assay [3], 48.2% (inactive); in assay [7], 7.77% (inactive); in assay [8] it was 25.3% (inactive). Besides, the inhibition of aggregation in assay [2] is -6% (inactive). The nuclei count in assay [2] came out at 130%; in assay [3], 95.3%. Also, the fluorescence slope in assay [4] is -0.574 (inactive). Also, the NADPH fluorescence slope in assay [5] was 6e-06 (inactive). Also, the slope in assay [6] was 0.00583 (inactive).

Regarding `COc1ccc(OC)c(N2C(=O)NC(=O)C(CCc3ccncc3)(CCc3ccncc3)C2=O)c1`, in assay [1], the cell count worked out at 397. Further, the inhibition is 1% (inactive) in assay [1], -73% (inactive) in assay [3], 10.1% (inactive) in assay [7] and 12% (inactive) in assay [8]. The inhibition of aggregation in assay [2] was -24.7% (inactive). Also, the results for the nuclei count in assay [2] and in assay [3] were 107% and 115%, respectively. Also, in assay [4], the fluorescence slope is -0.329 (inactive). In addition, the NADPH fluorescence slope in assay [5] was -2.9e-06 (inactive). In assay [6], the slope was 0.00479 (inactive).

Turning to `C=CCn1c(O)c(C(C)=Nc2ccc(N(CC)CC)cc2)c(=O)[nH]c1=O`, the cell count in assay [1] was found to be 327. Further, the inhibition was 2.5% (inactive) in assay [1], -33.7% (inactive) in assay [3], 21.7% (inactive) in assay [7] and 25.5% (inactive) in assay [8]. Also, the inhibition of aggregation in assay [2] is -15.3% (inactive). For the same compound, the nuclei count in assay [2] was determined as 102%; in assay [3] it was 109%. Moreover, the fluorescence slope in assay [4] is -0.492 (inactive). Moreover, the NADPH fluorescence slope in assay [5] is 2.3e-05 (inactive). The slope in assay [6] was 0.00389 (inactive).

With `CC1=C(C(=O)N2CCC3(CC2)OCCO3)C2(CCC(C)CC2)OC1=O` (centres undefined), the cell count in assay [1] was 651. In addition, the inhibition was -25.5% (inactive) in assay [1], -0.9% (inactive) in assay [3], 7.64% (inactive) in assay [7] and 31.1% (inactive) in assay [8]. Also, the inhibition of aggregation in assay [2] is 3.3% (inactive). Further, the nuclei count in assay [2] is 104%; in assay [3], 103%. Further, the fluorescence slope in assay [4] was -0.377 (inactive). For the same compound, the NADPH fluorescence slope in assay [5] is -4.4e-05 (inactive). In addition, the slope in assay [6] is 0.00593 (inactive).

With `COc1ccc(S(=O)(=O)NC(CC(=O)N2CCC3(CC2)OCCO3)c2ccco2)cc1` (centres undefined), the cell count in assay [1] was 633. In addition, the inhibition is 6.7% (inactive) in assay [1], -121% (inactive) in assay [3], 17.9% (inactive) in assay [7] and 22.1% (inactive) in assay [8]. Besides, the inhibition of aggregation in assay [2] was 16.2% (inactive). Moreover, the nuclei count amounted to 86.8% in assay [2] and 144% in assay [3]. Also, the fluorescence slope in assay [4] was -0.451 (inactive). In addition, the NADPH fluorescence slope in assay [5] was -0.000345 (inactive). Further, the slope in assay [6] is 0.00534 (inactive).

In assay [1], `COC(=O)c1cncn1C(C)c1ccccc1` (centres undefined) returned a cell count of 671. Moreover, the inhibition in assay [1] was -3.4% (inactive); in assay [3], -88.8% (inactive); in assay [7] it was -53.9% (inactive); in assay [8], 13.1% (inactive). Further, in assay [2], the inhibition of aggregation is -10.9% (inactive). Besides, the nuclei count in assay [2] came to 97.9%; in assay [3] it was 110%. In assay [4], the fluorescence slope is -0.488 (inactive). Moreover, the NADPH fluorescence slope in assay [5] is -2.9e-05 (inactive). In addition, the slope in assay [6] was 0.0055 (inactive).

The compound `CC(C)(C)P(=O)(c1ccncc1)N1CCCC1` (centres undefined) had a cell count in assay [1] of 520. For the same compound, the inhibition is -2.4% (inactive) in assay [1], -21% (inactive) in assay [3], 14.9% (inactive) in assay [7] and 22.7% (inactive) in assay [8]. Moreover, in assay [2], the inhibition of aggregation was -2.3% (inactive). The nuclei count in assay [2] is 113%; in assay [3], 115%. Besides, the fluorescence slope in assay [4] is -0.275 (inactive). For the same compound, in assay [5], the NADPH fluorescence slope was -4.3e-05 (inactive). Moreover, the slope in assay [6] is 0.00562 (inactive).

`Cc1ccnc(-n2c(-c3ccco3)nc3ccccc3c2=O)c1`: the cell count in assay [1] came to 445. Further, the inhibition in assay [1] was 10.2% (inactive); in assay [3] it was -4.3% (inactive); in assay [7] it was 6.03% (inactive); in assay [8], -0.166% (inactive). Moreover, in assay [2], the inhibition of aggregation was -19.2% (inactive). Further, the results for the nuclei count in assay [2] and in assay [3] were 115% and 106%, respectively. For the same compound, the fluorescence slope in assay [4] was -0.508 (inactive). In addition, the NADPH fluorescence slope in assay [5] was -3.8e-05 (inactive). For the same compound, the slope in assay [6] is 0.0068 (inactive).

In the case of `Cc1cccc(C2=NCC(=O)N(CC(=O)NCc3ccco3)c3sc4c(c32)CCCC4)c1`, in assay [1], the cell count was determined as 291. Further, the inhibition in assay [1] was 14.7% (inactive); in assay [3], -48.4% (inactive); in assay [7] it was 14.4% (inactive); in assay [8], 49.8% (inactive). In assay [2], the inhibition of aggregation was 13.6% (inactive). Moreover, the nuclei count worked out at 92.1% in assay [2] and 87.3% in assay [3]. Further, the fluorescence slope in assay [4] was -0.56 (inactive). Further, the NADPH fluorescence slope in assay [5] is -8.4e-05 (inactive). Also, the slope in assay [6] was 0.00582 (inactive).

Regarding `O=C(CCCOc1ccc(Cl)cc1Cl)N1CCC2(CC1)OCCO2`, the cell count in assay [1] amounted to 751. The inhibition in assay [1] is -20.4% (inactive); in assay [3] it was -51.1% (inactive); in assay [7], -4.5% (inactive); in assay [8], -38.8% (inactive). For the same compound, in assay [2], the inhibition of aggregation was -14.9% (inactive). In addition, the values for the nuclei count in assay [2] and in assay [3] were 114% and 102%, respectively. Besides, in assay [4], the fluorescence slope is -0.365 (inactive). Also, the NADPH fluorescence slope in assay [5] was -4.9e-05 (inactive). In addition, the slope in assay [6] is 0.0028 (inactive).
